According to publication PMC4336329 (PLoS ONE, 2015):
The campaign covered roughly 310,000 compounds. About 14,000 (4.5%) showed an effect of 50% or more. Effects have a minus sign here. This excerpt belongs to a sample that is enriched for strong results.

Target: human ether-à-go-go-related gene (hERG) potassium channel (human, UniProt Q12809)
Assay: primary screen, population patch clamp on CHO cells stably expressing hERG; higher = less effect of the substance
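Further: peak tail current of the secondary pulse compared with the same well before compound.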

Chain of human ether-à-go-go-related gene (hERG) potassium channel (Q12809 whole entry, looked up): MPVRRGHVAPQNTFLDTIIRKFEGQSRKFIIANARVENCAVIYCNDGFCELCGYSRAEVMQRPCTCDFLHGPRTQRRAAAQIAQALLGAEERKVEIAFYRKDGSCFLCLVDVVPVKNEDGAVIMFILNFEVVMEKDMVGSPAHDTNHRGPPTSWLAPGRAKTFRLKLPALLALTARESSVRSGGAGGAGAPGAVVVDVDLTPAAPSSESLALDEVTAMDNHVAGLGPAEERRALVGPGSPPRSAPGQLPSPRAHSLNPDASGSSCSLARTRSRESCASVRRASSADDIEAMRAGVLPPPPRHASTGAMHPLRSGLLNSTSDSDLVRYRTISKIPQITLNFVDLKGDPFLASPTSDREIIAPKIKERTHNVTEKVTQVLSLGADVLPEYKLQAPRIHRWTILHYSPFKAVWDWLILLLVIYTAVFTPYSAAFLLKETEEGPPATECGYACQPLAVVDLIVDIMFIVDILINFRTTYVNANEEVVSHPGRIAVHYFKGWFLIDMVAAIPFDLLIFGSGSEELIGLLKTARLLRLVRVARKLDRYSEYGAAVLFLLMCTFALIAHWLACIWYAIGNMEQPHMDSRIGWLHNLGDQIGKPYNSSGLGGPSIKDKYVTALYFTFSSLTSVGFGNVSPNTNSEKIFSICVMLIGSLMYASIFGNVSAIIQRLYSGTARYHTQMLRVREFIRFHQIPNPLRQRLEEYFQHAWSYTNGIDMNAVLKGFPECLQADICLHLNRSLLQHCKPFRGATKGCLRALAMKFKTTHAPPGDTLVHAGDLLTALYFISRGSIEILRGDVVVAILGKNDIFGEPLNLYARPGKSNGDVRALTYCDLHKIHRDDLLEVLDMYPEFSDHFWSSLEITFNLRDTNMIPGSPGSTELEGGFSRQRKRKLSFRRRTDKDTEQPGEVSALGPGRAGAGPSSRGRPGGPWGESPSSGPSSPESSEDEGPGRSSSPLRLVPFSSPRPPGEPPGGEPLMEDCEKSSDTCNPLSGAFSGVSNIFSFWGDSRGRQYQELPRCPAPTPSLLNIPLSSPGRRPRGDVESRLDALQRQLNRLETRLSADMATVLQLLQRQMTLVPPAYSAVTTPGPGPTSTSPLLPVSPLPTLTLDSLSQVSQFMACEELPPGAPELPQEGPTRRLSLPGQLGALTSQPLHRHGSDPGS

SMILES | hERG current change (%, negative = inhibition) at 10uM [%]
COc1ccc(S(N)(=O)=O)cc1C(=O)NCC(C)(C)N1CCCCC1 | -15.2
O=C(Nc1ncc(C(F)(F)F)cc1Cl)C1COc2ccccc2O1 (centres unmarked) | -3.76
CC(CCN1CCN(c2ccccc2)CC1)c1ccccc1.Cl (centres unmarked) | -54.6
O=C(O)c1nn(-c2cccc(Cl)c2)c(=O)cc1O | 4.44
COc1ccc([C@H]2CC(=O)C=C(c3cccc(Br)c3)C2)cc1 | -1.14
S=c1[nH]nc(-c2ccccc2)n1/N=C/c1c[nH]c2ccccc12 | 12.1
COc1cccc(NC(=S)N(CCCN2CCN(C)CC2)Cc2ccco2)c1 | -36.2
COc1ccc(C(=O)NC(C)CCc2ccccc2)cc1 (centres unmarked) | -2.64
COC(=O)c1ccc(N2CCN(C)CC2)c([N+](=O)[O-])c1 | -63.4
O=C(Nc1c2c(nn1-c1ccccc1)CS(=O)(=O)C2)C1CCCC1 | -0.437
O=C(c1cc([N+](=O)[O-])ccc1N1CCOCC1)N1CCOCC1 | 18.1
CC(C)(C)OC(=O)CNC(=O)c1nc[nH]c1C(=O)N1CC[NH2+]CC1.[Cl-] | 4.07
COc1cc2[nH]c(=O)n(Cc3ccc(C(=O)NC4CCN(Cc5ccccc5)CC4)cc3)c(=O)c2cc1OC | 17.6
Cc1ccc(S(=O)(=O)N2CCC(C(=O)OC(C)C(=O)NC3CCCCC3C)CC2)cc1C (centres unmarked) | -25.4
COc1ccc(C(=O)C2CCCN(Cc3cn[nH]c3-c3ccc(F)cc3)C2)cc1OC (centres unmarked) | -66.5
Cl.OC(c1ccccc1)(c1ccc(F)cc1)C(c1ccccc1)N1CCOCC1 (centres unmarked) | 16.8
COc1ccccc1CCN1CCCC(CN(C)C(=O)CCC(=O)N(C)C)C1 (centres unmarked) | 9.14
C=CCn1c(SCC(=O)Nc2c(C)n(C)n(-c3ccccc3)c2=O)nc2sc(C)c(C)c2c1=O | -31.4
NC(=O)c1ccccc1NC(=O)c1cc(S(=O)(=O)N2CCCCC2)ccc1N1CCOCC1 | -73.9
Cc1ccc(S(=O)(=O)NC(C)(C)CN2CCC(Cc3ccccc3)CC2)cc1.O=C(O)C(=O)O | -64.8
COC(=O)c1ccccc1S(=O)(=O)N1CCC(C(=O)OCC(=O)c2ccccc2OC)CC1 | -16.8

SMILES | hERG current change (%, negative = inhibition) at 10uM [%]
O=C(CSc1nc2ccccc2n1-c1ccccc1)Nc1ncc(Cl)cc1Cl | 12.1
CN(C)CCN=Cc1c(O)n(Cc2ccccc2)c(=O)c2ccccc12 | -52.2
COc1ccc(N2CC(C(=O)N/N=C/c3cc([N+](=O)[O-])ccc3O)CC2=O)cc1 (centres unmarked) | -8.45
Cc1cc(=O)oc2c3c(cc(OCC(=O)NCc4ccncc4)c12)OC(C)(C)CC3 | -27.7
O=S(=O)(c1cccc(Br)c1)N1CCN(c2ccnc3cc(Cl)ccc23)CC1 | 8.43
OCCCNC(=S)Nc1ccc(Oc2ccccc2)cc1 | 1.06
COCCn1c(SCC(=O)NCc2ccc3c(c2)OCO3)nc2ccccc2c1=O | -42.4
FC(F)(F)c1ccc2nnc(-c3c(Cl)cccc3Cl)n2c1 | -4.48
O=C(Oc1c(-c2ccccc2)c(=O)n2c3c(cccc13)CC2)c1ccc(F)cc1 | 10.4
COc1ccc(S(=O)(=O)NCc2ccccn2)cc1NC(=O)c1ccc(Cl)cc1 | -68.8
COc1ccc(-c2nc3ccccc3c(=O)n2N)cc1 | -13.7
O=[N+]([O-])c1ccc(N2CCC(=NOCc3ccc(Cl)cc3)CC2)cc1 | -54.5
CCOC(=O)C1CCCN(Cc2ccc(OCC)cc2)C1 (centres unmarked) | -42.9
COc1ccccc1NC(=O)CSC1=NCCN1.Cl | 36.3
O=C(NCC(c1cccs1)N1CCOCC1)c1cc(-c2ccc(F)cc2)nc2ccccc12 (centres unmarked) | -55.9
Cc1ccc(C(NC(=O)c2cccc(S(=O)(=O)N3CCN(C)CC3)c2)c2ccccc2)cc1 (centres unmarked) | -61.8
O=C(O)c1cc(C2CC2)nn1-c1ccccc1 | 17.5
COc1ccccc1C(CNC(=O)CSc1ccc2ccccc2c1)N(C)C (centres unmarked) | -34.9
COCCn1c(C)cc(C(=O)CN2C(=O)NC3(CCCCCC3)C2=O)c1C | -27.8
N#Cc1ccc(NC(=O)CN2C(=O)NC(Cc3ccccc3)C2=O)cc1 (centres unmarked) | -57.7
C/C(=N\N1CCN(Cc2ccc(C)cc2)CC1)c1ccco1 | -67.6

SMILES | hERG current change (%, negative = inhibition) at 10uM [%]
Cc1onc(-c2ccccc2)c1C(=O)N1CCN(c2ccc([N+](=O)[O-])cc2)CC1 | -36.4
COc1cccc(CSc2nc3nc(C)cc(C)n3n2)c1 | -4.72
CSc1nc2sccc2c(=O)[nH]1 | 32.8
CN1CCN(c2ccc(C(=O)c3ccccc3)cc2[N+](=O)[O-])CC1 | -53.1
CN1CCN(c2ccc(NC(=O)CN3CCOCC3)cc2F)CC1 | 24.5
Cc1ccc(C(c2sc3nc(C)nn3c2O)N2CCN(c3ccccc3)CC2)cc1 (centres unmarked) | -5.32
CC(C)Cc1ccc(S(=O)(=O)N2CCN(C(=O)c3ccco3)CC2)cc1 | -11.1
O=[N+]([O-])c1ccc(Cl)cc1 | 10.9
O=C(COc1ncnc2ccccc12)NCCc1ccc(F)cc1 | -6.11
CCN1CCCC1CNCc1ccccc1OCc1ccc(F)cc1.Cl (centres unmarked) | -65
CC(=O)c1ccc(NC(=O)C(C)N2CCN(C/C=C/c3ccccc3)CC2)cc1 (centres unmarked) | -71.4
COc1ccc(C(=O)NC(=S)NCc2ccccc2)cc1 | -0.211
O=C(c1ccc(F)c(S(=O)(=O)N2CCOCC2)c1)N1CCN(c2ncccn2)CC1 | -4.06
C=CCn1c(SCC(=O)NC2CC2)nnc1-c1cccc(OC)c1 | 2.24
COc1cc2c(cc1OC)C1(CCCC1)CNC2c1cccc([N+](=O)[O-])c1 (centres unmarked) | -43.3
CC(C)Cn1c(CN2CCN(C(=O)c3ccco3)CC2)nc2c1c(=O)n(C)c(=O)n2C | -12.2
CC(C)OC(=O)CCC1(C(=O)O)CCC(=O)NC1 (centres unmarked) | 7.55
COc1ccc(OCC(Cn2cnc3ccccc32)OC(C)=O)cc1.Cl (centres unmarked) | -26
CCNc1nc(CSc2ccccc2)nc2sc(C)c(C)c12 | 1.64
C#CCOCCOCCOCCNc1nc(N2CCN(C(=O)[C@H]([C@@H](C)CC)n3cc([C@@H](N)CO)nn3)CC2)nc(N2CCN(C(=O)[C@H](CCCCN)n3cc([C@@H](N)CC(C)C)nn3)CC2)n1.Cl | -0.687
CCOC(=O)c1ccc2ncc(C(=O)OCC)c(NCCN(C)C)c2c1 | -69.5

SMILES | hERG current change (%, negative = inhibition) at 10uM [%]
O=C(NNC(=O)c1ccc([N+](=O)[O-])o1)c1ccccc1 | -6.59
Cc1ccc2c(Cl)c(C(=O)NCc3cccnc3)sc2c1 | -46.4
CCc1cc(C(=O)N2CCN(C(=O)c3ccco3)CC2)sc1C | 10.6
O=c1c2ccccc2c(=O)n(-c2ccccc2)n1CCCCBr | -63.5
COC(=O)c1ccccc1NC(=O)COc1ccc(S(=O)(=O)N2CCCC2)cc1C | 8.37
Nc1c(Cl)ncnc1NCCc1ccc(O)cc1 | 9.93
O=C(c1ccccc1)c1ccc(OCC(O)CNC2CCCc3ccccc32)cc1 (centres unmarked) | -31.7
CCOC(=O)c1c(Nc2ccccc2)sc(/C=C2\C=Nc3ccccc32)c1O | 0.585
CN1CCN(S(=O)(=O)c2cccc(C(=O)N(C)C(c3ccccc3)c3ccccc3)c2)CC1 | -4.72
COc1ccc(OC)c(S(=O)(=O)Nc2cccc3ccc(O)cc23)c1 | 6
O=S(=O)(NC(=NC1CCCCC1)c1ccccc1)c1ccccc1 | -14.7
Cc1oc(-c2ccccc2Cl)nc1CSCC(=O)N1CCCC1 | -19.9
Cc1ccc(CN2CCN(CC(=O)NCCCN3CCN(c4ccc(F)cc4)CC3)C2=O)cc1 | -66
CCCNC(=O)c1c(N)n(-c2cccc(OC)c2)c2nc3ccccc3nc12 | -5.21
CN(C)S(=O)(=O)c1ccc(NC(=O)CN2CCc3ccccc32)cc1 | 11.8
O=C1COc2ccc(C(=O)COc3ccc([N+](=O)[O-])cc3)cc2N1 | 8.2
CCCCN(CC)CCCNC(=O)C1CCN(c2ncnc3c2sc2cccc(F)c23)CC1 | -70.3
Cc1ccc(S(=O)(=O)CCC(=O)N2CCc3ccccc32)cc1 | -16
O=S(=O)(c1ccccc1OC(F)(F)F)N1CCN(c2ccnc3cc(Cl)ccc23)CC1 | -18.4
NNc1nc(-c2ccccc2Cl)nc2ccccc12 | 11.1
